Consider 2 molecules from ChEMBL document CHEMBL1961873, “Compounds: GSK PKIS; Assays: Nanosyn kinase panel” (2012).

As usually defined, the inhibition is the drop in the measured response relative to a control, in per cent.

The target in experiment [1] is T1, Inhibitor of nuclear factor kappa-B kinase subunit epsilon (Homo sapiens) (UniProt Q14164).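 Also: reported values are averaged percent inhibition figures against human IKKε.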
T1 sequence (whole entry): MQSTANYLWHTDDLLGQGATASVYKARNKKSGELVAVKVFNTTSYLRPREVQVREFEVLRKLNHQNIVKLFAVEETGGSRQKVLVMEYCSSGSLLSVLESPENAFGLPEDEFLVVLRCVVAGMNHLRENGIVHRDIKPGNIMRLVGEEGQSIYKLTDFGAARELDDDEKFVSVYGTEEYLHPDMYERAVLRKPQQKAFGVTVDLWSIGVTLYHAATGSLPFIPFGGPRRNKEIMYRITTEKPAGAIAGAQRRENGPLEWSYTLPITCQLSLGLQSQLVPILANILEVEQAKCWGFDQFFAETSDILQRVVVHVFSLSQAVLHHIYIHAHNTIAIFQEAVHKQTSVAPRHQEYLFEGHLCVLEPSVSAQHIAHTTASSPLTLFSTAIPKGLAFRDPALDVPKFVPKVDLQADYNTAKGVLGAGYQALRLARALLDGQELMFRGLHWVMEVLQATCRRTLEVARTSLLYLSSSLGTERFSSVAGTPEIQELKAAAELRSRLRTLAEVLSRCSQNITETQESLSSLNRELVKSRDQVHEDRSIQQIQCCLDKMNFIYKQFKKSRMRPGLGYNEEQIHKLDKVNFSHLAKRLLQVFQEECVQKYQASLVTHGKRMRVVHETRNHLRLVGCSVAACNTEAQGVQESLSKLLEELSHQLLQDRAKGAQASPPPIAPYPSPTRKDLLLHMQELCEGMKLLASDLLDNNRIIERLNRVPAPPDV
As to conditions: at 1 µM.

The target of experiment [2] is T2, Serine/threonine-protein kinase Nek1 (Homo sapiens) (UniProt Q96PY6).
T2 sequence (whole entry): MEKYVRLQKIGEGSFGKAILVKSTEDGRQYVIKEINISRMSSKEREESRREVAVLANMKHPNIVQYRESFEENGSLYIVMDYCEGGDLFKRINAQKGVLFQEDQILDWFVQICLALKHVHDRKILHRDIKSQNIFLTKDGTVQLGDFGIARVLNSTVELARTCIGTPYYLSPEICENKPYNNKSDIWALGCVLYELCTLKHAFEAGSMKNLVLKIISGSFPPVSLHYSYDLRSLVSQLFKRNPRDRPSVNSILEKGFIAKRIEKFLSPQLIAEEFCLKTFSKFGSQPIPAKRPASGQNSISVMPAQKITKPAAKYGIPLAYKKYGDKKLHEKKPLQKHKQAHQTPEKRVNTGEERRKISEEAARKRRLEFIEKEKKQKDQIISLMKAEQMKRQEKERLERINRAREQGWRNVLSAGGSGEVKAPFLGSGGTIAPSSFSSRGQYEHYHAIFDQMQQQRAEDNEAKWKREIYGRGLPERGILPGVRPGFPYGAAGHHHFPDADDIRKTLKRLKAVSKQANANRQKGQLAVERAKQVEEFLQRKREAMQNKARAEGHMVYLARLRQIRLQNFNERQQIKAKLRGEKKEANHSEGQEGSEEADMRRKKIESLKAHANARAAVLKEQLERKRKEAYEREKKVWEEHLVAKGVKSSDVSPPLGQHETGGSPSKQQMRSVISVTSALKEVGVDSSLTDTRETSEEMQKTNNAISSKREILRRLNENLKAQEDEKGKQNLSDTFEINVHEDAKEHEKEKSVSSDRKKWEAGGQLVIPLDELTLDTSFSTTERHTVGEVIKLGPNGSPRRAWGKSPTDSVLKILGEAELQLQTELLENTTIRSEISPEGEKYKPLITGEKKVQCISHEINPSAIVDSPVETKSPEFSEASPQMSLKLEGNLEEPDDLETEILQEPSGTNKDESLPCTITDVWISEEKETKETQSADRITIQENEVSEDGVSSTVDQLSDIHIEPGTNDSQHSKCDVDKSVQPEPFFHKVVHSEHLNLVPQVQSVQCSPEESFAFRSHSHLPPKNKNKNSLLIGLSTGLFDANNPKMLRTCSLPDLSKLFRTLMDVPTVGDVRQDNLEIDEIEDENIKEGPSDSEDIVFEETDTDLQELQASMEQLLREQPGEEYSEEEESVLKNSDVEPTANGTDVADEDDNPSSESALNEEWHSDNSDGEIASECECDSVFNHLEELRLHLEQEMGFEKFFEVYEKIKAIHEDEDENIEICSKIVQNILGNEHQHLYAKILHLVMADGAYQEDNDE
Conditions: at 0.1 µM.

Experiment [3] concerns the target T2, Serine/threonine-protein kinase Nek1 (Homo sapiens). As to conditions: at 1 µM.
Experiment [4] concerns the target T3, Serine/threonine-protein kinase Nek2 (Homo sapiens) (UniProt P51955).
T3 sequence (whole entry): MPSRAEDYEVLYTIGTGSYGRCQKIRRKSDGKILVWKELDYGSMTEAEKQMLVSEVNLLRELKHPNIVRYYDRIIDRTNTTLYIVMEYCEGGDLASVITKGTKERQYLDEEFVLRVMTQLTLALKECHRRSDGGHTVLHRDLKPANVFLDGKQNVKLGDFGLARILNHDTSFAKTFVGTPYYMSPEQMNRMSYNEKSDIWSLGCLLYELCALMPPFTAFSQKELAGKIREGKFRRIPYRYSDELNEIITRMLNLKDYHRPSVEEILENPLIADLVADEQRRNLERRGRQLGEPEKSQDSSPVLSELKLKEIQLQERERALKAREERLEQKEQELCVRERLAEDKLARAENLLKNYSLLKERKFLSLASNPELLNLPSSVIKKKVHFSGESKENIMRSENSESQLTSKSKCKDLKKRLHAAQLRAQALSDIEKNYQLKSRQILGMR
Conditions: at 0.1 µM.

Experiment [5] has as its target T3, Serine/threonine-protein kinase Nek2 (Homo sapiens). Conditions: at 1 µM.
Experiment [6] concerns the target Serine/threonine-protein kinase Nek6 (Homo sapiens) (UniProt Q9HC98). As to conditions: at 0.1 µM.
For experiment [7] the target is unchanged. Conditions: at 1 µM.
The target in experiment [8] is Serine/threonine-protein kinase Nek7 (Homo sapiens) (UniProt Q8TDX7). Conditions: at 0.1 µM.
The target is the same in experiment [9]. As to conditions: at 1 µM.
In experiment [10] the target is T4, Serine/threonine-protein kinase Nek9 (Homo sapiens) (UniProt Q8TD19).
T4 sequence (whole entry): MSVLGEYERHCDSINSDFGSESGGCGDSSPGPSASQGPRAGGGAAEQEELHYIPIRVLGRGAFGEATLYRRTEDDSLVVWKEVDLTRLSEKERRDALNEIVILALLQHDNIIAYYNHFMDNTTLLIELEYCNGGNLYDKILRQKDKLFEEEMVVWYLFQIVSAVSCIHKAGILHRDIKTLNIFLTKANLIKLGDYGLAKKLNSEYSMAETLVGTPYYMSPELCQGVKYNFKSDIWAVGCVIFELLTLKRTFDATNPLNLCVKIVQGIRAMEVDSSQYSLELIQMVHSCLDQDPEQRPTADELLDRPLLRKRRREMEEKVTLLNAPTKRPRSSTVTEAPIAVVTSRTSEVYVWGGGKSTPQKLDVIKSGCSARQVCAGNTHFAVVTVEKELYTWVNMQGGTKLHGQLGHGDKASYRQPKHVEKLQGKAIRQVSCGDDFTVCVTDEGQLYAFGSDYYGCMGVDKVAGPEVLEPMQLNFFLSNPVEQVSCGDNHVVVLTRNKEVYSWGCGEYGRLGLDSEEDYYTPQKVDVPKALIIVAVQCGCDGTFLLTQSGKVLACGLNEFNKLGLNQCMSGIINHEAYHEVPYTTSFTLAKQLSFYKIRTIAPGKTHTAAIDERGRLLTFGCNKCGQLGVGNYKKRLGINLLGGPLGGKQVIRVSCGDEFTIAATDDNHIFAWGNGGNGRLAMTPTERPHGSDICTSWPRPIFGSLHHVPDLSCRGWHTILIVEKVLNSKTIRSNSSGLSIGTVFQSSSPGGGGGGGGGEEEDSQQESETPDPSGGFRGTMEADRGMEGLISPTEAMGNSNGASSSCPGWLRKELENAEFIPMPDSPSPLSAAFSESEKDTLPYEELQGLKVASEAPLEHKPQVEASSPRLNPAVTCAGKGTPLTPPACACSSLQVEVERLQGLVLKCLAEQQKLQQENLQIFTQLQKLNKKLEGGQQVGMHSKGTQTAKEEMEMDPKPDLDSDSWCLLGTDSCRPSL
Conditions: at 0.1 µM.

Experiment [11] has as its target T4, Serine/threonine-protein kinase Nek9 (Homo sapiens). Conditions: at 1 µM.
The target in experiment [12] is Serine/threonine-protein kinase PLK1 (Homo sapiens) (UniProt P53350). Conditions: at 0.1 µM.
Experiment [13] shares this target. Conditions: at 1 µM.
For experiment [14], the target named is T5, Dual specificity protein kinase TTK (Homo sapiens) (UniProt P33981).
T5 sequence (whole entry): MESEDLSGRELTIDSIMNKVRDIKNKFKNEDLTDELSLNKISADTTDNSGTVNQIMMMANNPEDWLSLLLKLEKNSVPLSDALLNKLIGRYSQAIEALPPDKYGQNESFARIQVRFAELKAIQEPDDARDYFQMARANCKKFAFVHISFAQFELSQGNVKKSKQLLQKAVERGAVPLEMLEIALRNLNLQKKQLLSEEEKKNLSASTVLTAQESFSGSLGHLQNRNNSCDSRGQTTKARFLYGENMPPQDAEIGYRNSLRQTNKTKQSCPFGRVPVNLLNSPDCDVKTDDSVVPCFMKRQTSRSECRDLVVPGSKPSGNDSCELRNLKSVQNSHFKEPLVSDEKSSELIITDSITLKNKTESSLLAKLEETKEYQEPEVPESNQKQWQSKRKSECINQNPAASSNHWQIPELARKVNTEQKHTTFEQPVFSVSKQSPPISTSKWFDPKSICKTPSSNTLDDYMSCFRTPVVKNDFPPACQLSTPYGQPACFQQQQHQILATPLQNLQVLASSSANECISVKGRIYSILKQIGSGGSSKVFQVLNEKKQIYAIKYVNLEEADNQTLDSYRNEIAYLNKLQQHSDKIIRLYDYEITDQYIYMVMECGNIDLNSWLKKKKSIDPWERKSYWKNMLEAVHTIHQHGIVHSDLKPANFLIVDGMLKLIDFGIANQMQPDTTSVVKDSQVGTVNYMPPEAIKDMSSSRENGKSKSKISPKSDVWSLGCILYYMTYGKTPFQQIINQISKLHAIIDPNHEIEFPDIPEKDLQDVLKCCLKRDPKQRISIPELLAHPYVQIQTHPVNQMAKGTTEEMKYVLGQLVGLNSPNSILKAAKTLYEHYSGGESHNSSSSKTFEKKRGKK
Conditions: at 0.1 µM.

Experiment [15] concerns T6, Receptor-type tyrosine-protein kinase FLT3 (Homo sapiens), P36888 [D835Y].
T6 sequence (whole entry): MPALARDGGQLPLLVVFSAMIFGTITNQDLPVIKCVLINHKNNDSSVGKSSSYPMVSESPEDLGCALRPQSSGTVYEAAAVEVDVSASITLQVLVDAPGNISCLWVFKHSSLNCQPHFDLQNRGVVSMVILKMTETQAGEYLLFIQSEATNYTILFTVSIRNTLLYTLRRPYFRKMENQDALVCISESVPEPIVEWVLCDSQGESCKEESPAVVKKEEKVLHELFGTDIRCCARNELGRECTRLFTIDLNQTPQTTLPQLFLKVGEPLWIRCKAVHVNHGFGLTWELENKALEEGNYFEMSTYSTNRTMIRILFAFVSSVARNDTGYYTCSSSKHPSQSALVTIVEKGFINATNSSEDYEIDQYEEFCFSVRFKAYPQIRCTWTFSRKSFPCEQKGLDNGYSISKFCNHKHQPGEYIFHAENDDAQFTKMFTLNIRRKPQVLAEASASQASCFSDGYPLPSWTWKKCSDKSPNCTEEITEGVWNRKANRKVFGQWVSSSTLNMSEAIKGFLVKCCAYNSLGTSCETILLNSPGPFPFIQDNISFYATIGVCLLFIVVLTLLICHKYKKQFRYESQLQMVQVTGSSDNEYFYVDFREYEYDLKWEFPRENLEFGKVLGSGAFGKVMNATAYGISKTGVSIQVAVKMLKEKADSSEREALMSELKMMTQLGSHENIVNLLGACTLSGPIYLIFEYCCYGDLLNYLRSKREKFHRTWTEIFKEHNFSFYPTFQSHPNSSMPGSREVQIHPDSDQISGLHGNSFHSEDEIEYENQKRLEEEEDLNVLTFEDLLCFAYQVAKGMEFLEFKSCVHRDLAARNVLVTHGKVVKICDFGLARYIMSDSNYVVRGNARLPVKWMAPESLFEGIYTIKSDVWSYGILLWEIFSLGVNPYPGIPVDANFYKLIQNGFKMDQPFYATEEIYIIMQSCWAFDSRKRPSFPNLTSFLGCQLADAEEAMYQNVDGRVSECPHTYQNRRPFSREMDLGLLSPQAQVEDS
As to conditions: at 1 µM.

For experiment [16], the target named is Vascular endothelial growth factor receptor 3 (Homo sapiens) (UniProt P35916). As to conditions: at 0.1 µM.
Experiment [17] has the same target. Conditions: at 1 µM.
Experiment [18] has as its target Macrophage colony-stimulating factor 1 receptor (Homo sapiens) (UniProt P07333). As to conditions: at 0.1 µM.
The target is the same in experiment [19]. Conditions: at 1 µM.
The target of experiment [20] is Tyrosine-protein kinase Fyn (Homo sapiens) (UniProt P06241). As to conditions: at 0.1 µM.
Sequence of Tyrosine-protein kinase Fyn (Homo sapiens) (P06241 2-537 limits assumed): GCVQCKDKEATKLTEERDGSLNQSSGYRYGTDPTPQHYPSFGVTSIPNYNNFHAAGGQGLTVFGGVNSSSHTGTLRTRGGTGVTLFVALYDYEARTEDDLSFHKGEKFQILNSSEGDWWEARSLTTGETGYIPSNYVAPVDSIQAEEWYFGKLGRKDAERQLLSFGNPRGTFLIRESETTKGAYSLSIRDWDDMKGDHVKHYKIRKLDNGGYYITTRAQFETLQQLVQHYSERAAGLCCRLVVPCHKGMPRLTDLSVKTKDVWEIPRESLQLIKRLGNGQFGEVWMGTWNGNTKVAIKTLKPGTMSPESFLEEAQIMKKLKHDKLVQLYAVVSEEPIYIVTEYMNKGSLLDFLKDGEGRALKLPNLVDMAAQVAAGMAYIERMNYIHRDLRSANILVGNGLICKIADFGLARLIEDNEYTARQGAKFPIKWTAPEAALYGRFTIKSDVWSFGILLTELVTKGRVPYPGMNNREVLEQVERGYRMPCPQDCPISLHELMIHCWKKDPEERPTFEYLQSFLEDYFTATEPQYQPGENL

Sequence of Macrophage colony-stimulating factor 1 receptor (Homo sapiens) (P07333 whole entry): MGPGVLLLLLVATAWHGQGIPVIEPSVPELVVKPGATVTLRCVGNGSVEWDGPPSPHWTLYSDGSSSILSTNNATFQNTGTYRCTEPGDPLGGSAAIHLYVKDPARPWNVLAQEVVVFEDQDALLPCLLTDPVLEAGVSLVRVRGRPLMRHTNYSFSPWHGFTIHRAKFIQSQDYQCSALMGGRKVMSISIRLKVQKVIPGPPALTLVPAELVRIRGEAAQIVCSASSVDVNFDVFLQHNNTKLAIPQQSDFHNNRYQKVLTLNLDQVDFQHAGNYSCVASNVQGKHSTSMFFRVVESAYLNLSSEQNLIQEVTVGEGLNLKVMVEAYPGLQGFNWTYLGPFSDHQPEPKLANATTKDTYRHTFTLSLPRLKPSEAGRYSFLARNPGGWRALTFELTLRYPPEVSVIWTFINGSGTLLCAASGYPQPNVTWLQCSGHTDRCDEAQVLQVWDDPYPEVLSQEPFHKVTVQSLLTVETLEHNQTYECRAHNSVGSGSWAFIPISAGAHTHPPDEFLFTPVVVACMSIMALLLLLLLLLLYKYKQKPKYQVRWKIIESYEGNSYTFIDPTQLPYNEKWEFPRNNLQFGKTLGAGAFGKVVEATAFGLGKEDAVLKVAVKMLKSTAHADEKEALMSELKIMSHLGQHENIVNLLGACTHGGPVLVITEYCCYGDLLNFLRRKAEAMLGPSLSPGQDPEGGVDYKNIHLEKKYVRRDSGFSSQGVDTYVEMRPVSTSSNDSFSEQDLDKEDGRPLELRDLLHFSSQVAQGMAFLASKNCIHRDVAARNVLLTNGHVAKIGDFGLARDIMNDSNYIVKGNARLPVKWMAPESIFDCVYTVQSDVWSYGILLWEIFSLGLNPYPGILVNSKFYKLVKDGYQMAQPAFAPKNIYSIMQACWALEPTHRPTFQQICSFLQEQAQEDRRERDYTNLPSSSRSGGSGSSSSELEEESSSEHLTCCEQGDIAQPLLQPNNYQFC
Sequence of Serine/threonine-protein kinase Nek7 (Homo sapiens) (Q8TDX7 whole entry, looked up): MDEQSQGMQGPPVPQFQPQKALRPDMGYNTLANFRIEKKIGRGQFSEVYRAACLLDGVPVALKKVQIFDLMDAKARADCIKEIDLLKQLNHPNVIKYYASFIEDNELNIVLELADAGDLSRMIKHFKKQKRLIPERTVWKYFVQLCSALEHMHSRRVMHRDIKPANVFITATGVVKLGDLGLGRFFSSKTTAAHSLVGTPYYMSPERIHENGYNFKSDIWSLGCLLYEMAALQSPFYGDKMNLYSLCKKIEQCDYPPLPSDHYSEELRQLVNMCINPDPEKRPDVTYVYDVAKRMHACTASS
Sequence of Vascular endothelial growth factor receptor 3 (Homo sapiens) (P35916 whole entry): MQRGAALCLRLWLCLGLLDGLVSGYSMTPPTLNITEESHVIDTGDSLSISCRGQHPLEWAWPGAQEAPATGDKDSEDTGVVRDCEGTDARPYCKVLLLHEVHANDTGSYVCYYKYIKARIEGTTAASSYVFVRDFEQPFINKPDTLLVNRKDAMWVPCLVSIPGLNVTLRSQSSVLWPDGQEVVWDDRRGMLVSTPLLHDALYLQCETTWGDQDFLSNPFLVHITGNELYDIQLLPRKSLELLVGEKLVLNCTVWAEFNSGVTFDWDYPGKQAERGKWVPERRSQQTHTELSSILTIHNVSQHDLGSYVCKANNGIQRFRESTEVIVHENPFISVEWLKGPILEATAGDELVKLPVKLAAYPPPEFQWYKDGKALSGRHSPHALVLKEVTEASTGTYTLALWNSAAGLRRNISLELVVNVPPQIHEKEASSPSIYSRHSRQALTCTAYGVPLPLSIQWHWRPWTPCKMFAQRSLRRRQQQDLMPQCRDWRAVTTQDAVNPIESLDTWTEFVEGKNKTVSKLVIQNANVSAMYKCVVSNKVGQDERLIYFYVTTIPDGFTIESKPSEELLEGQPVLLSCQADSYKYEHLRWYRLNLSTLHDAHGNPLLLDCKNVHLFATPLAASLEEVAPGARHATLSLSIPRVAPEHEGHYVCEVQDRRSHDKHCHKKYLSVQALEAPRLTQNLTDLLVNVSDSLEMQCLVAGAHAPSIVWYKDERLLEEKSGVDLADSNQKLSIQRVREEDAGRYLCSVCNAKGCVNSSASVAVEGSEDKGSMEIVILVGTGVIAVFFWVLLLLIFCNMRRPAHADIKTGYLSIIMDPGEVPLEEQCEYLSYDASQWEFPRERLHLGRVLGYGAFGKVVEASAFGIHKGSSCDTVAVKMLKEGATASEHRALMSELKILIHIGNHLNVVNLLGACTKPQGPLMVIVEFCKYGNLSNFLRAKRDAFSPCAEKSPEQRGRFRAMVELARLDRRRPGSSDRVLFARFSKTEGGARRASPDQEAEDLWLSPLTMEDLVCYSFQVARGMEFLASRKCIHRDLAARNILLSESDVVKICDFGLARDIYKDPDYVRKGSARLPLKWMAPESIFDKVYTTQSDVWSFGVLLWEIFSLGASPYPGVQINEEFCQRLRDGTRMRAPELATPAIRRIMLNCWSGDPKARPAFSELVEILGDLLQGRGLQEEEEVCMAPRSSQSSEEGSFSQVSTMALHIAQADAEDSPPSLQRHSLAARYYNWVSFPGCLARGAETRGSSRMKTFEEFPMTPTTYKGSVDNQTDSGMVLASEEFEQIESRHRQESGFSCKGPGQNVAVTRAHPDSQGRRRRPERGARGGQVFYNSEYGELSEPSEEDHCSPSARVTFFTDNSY
Sequence of Serine/threonine-protein kinase PLK1 (Homo sapiens) (P53350 whole entry): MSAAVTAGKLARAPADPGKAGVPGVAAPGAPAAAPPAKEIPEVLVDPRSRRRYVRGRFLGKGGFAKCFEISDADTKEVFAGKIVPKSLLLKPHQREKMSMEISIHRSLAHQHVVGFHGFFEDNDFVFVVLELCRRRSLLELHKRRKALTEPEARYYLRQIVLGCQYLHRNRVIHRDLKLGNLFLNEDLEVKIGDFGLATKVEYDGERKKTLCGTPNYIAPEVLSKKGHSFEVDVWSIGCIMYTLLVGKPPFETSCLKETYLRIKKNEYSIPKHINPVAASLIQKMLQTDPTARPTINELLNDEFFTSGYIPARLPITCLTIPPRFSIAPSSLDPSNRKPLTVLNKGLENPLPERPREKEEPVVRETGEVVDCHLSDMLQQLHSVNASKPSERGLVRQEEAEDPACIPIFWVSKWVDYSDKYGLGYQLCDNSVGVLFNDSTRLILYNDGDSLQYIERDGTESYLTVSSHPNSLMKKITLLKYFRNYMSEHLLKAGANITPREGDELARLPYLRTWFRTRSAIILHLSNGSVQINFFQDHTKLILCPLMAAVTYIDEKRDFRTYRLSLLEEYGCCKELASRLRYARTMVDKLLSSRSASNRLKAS
Sequence of Serine/threonine-protein kinase Nek6 (Homo sapiens) (Q9HC98 whole entry): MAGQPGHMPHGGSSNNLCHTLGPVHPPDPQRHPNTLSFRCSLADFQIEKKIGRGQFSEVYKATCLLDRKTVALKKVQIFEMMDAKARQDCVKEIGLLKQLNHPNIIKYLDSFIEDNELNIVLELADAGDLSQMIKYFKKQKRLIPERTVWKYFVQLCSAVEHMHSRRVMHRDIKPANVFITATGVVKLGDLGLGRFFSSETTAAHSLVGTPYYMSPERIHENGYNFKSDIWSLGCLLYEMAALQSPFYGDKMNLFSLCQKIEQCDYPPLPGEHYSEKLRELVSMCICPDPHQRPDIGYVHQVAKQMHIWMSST

As for `CC(C)c1ccc(Nc2nccc(-c3cnn4ncccc34)n2)cc1`, the inhibition in experiment [1] is 7.95%; in experiment [2], 3.1%; in experiment [3] it was 13.5%; in [4], 3.86%; in experiment [5], 8.45%; in experiment [6], 1.7%. In addition, the inhibition in experiment [7] came to 3.3%; in experiment [8], 3.35%; in experiment [9], 4.87%; in experiment [10], 11.3%; in experiment [11] it was 11%; in experiment [12], 2.9%. Further, the inhibition is 4.81% in [13]; 5.54% in [14]; 23.1% in [15]; 0.79% in experiment [16]; 9.77% in [17]; 23% in experiment [18]. Further, the inhibition turned out to be 72.1% in experiment [19] and 1.04% in experiment [20].
For the molecule `CN(C)CCCn1c(-c2nonc2N)nc2cnccc21`, the inhibition in experiment [1] is 4.6%; in experiment [2], 2.29%; in experiment [3], 2.28%; in [4] it was 5.09%; in experiment [5] it was 5.23%; in experiment [6], 0.8%. For the same molecule, the inhibition in [7] was 5.07%; in [8] it was 6.28%; in experiment [9], 1.98%; in experiment [10] it was 8.39%; in experiment [11], 12.3%; in [12], 3.73%. The inhibition is 4.15% in [13]; 8.12% in experiment [14]; -1.23% in experiment [15]; 15.4% in experiment [16]; 15.3% in [17]; 2.34% in [18]. Also, the values for the inhibition in [19] and in experiment [20] were 1.06% and 2.62%, respectively.
